Test results: PubChem BioAssay AID1347146 (National Center for Advancing Translational Sciences (NCATS), 2019)
Results filed as inconclusive are left out. A number with no mark means an inactive call. Calls of active or inactive are those of the source. Calls come from the whole dose curve; as a rule, active = well fitted inhibition curve with a large enough effect; inconclusive = small, poorly fitted or top-dose-only effect; inactive = no such curve, though single readings can be large or run the other way.

These molecules were tested against Nicotinamide N-methyltransferase (Homo sapiens) (UniProt P40261) (assay: qHTS Assay for Inhibitors of N-terminal methyltransferase 1 (NTMT1): NNMT MTaseGlo counterscreen assay). Details: NNMT enzyme, MTase-Glo luminescence counterscreen; series mostly up to 57.1 µM; activity change, negative = inhibition: at the top concentration.
Sequence of Nicotinamide N-methyltransferase (Homo sapiens) (P40261 whole entry, looked up): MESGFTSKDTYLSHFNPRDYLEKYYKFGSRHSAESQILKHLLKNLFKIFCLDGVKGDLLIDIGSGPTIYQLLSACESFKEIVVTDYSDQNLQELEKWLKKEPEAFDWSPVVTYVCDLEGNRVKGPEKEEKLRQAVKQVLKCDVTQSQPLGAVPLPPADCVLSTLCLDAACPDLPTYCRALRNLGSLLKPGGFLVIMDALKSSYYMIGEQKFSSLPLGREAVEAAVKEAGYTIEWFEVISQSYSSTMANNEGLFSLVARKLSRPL
Description: Assay Submitter (PI): Rong Huang Ph.D, Purdue University, West Lafayette, IN 47907
The N-terminal methytransferase 1 is the first methyltransferase that methylates protein alpha-N-amines and plays an important role in regulating cell mitosis, chromatin interactions and DNA repair. It is observed to be over-expressed in various cancer patient tissues like malignant melanoma and colorectal cancer tissues. Knockdown of NTMT1 in cancer cells causes cell mitotic defects and enhances sensitivity to DNA damaging chemotherapeutics. […] These critical cellular processes in which NTMT1 is implicated, coupled with emerging links to cellular dysfunction, strengthen the inference that NTMT1 is a compelling novel anticancer target. Progress have been made in understanding the molecular properties of NTMT1 and the biological consequences of protein alpha-N-terminal methylation, but there are no specific small molecule probes available for NTMT1 to fully characterize its MTase activity. To address this unmet need, a panel of assay is created and established to enable quantitative high-throughput screening (qHTS) for novel, potent, and selective small molecule NTMT1 inhibitors. Two orthogonal qHTS that use different reagents (ThioGlo vs. MTaseGlo) are developed for primary robotic screening against the NCATS chemical library of more than 400,000 small molecules. Identified inhibitors are reacquired, validated, and further characterized.
MTaseGlo Assay is a luminescence screen that measure the activity of methyltransferases based on the reaction product S-adenosyl homocysteine (SAH). The substrate SAM is converted to SAH upon enzyme activation. MTase-Glo reagent and detection solution convert SAH to ATP and measure the light from the luciferase reaction. Nicotinamide N-methyltransferase (NNMT) is a cystolic enzyme that catalyzes the transfer of a methyl group from the co-factor SAM onto the substrate, nicotinamide (NA) to form 1-methyl-nicotinamide (MNA) and SAH. NNMT MTaseGlo assay is used as a counterscreen to evaluate selectivity of identified inhibitors.
Early Translation Branch (ETB)
National Center for Advancing Translational Sciences (NCATS)
National Institute of Health (NIH)
NNMT enzyme, SAM, NA, and control is provided by the Huang laboratory.
In brief, 3 µL of enzyme mixture (final concentrations of 125 nM and 100 µM for NNMT and SAM, respectively) into all wells of a 1,536-well solid-bottom white plate (Greiner Bio One, Monroe, NC). 23 nL of DMSO or compound (final concentration range 234 nM to 143 microM) was transferred via Wako Pin-tool (Wako Automation, Richmond, VA) and incubated (RT) for ~15 minutes. Next, 1 µL of substrate (final concentration 1 µM NA) or buffer was dispensed, and the reaction proceeded for 30 minutes (RT, protected from light) followed by a 1 microL addition of [5X] MTase-Glo Reagent(R). Samples were incubated (RT, protected from light) for 30 minutes to allow for SAH to be converted to ADP, followed by a 5 microL addition of [1X] MTase-Glo Detection Solution(R) to allow for ADP to be converted to ATP, which was then detected with a luciferase reaction. Samples were centrifuged for 15 seconds at 1,000 RPM's, followed by a RT incubation for 30 minutes. Plates were then read using Luminescence optics on a ViewLux detector. Data were normalized to no-enzyme (0% activity) and no-inhibitor (DMSO; 100%) controls, and the resulting percent inhibition data were fitted to a 4-parameter Hill equation using Graphpad Prism.
Potency is the fitted concentration of half-maximal effect.
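Throughout, for activity change, negative = inhibition: plate controls were DMSO without inhibitor for no effect and no-enzyme control for full effect.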

Compound | activity change, negative = inhibition [%] | Potency
Oc1ccccc1O | 17.2 | 
Oc1cc2c(cc1O)C(c1ccccc1)CNCC2 (stereo not given) | -11.2 | 
C#CCN(C)CCCOc1ccc(Cl)cc1Cl | -13.2 | 
Nc1nc2ccc(Cl)cc2c2nc(-c3ccco3)nn12 | -8.24 | 
O=c1cc(-c2ccccc2)oc2c(O)c(O)ccc12 | -17.4 | 
Cc1ccccc1CNc1ncnc2c1ncn2[C@@H]1O[C@H](CO)[C@@H](O)[C@H]1O | -1.62 | 
NCCc1ccc(O)c(O)c1 | -6.57 | 
CC#C[C@]1(O)CC[C@H]2[C@@H]3CCC4=CC(=O)CCC4=C3[C@@H](c3ccc(N(C)C)cc3)C[C@@]21C | -9.63 | 
CN(C)C(=O)/N=N/C(=O)N(C)C | -12.6 | 
c1ccc(CN2CCC3(CCCc4ccccc43)CC2)cc1 | -10.1 | 
[N-]=[N+]=Nc1nc2c(N)ncnc2n1C1OC(CO)C(O)C1O (stereo not given) | -19.6 | 
CCC(CC)n1ccc2c(C(=O)NCc3c(C)cc(C)[nH]c3=O)cc(C#N)cc21 | -10.6 | 
NC[C@@H]1O[C@H](c2ccccc2)Cc2c1ccc(O)c2O | -10.6 | 
C=CCN1CCc2cc(O)c(O)cc2[C@H](c2ccccc2)C1 | 46.9 | 
COc1cc(/C=C(\C#N)C(=O)c2ccc(O)c(O)c2)cc(I)c1O | -14.5 | 
OCC1OC(n2cnc3c(NO)ncnc32)C(O)C1O (stereo not given) | 116 | 
OCC1OC(n2cnc3c(=S)nc[nH]c32)C(O)C1O (stereo not given) | -8.37 | 
CN(C)CCCN1c2ccccc2Sc2ccc(C(F)(F)F)cc21 | -19.8 | 
S=C(Nc1ccccc1)Nc1nccs1 | -18.7 | 
CCN(CC)CCNC(=O)c1c(C)[nH]c(/C=C2\C(=O)Nc3ccc(F)cc32)c1C | -14.6 | 

Compound | activity change, negative = inhibition [%] | Potency
CC/C(=C(\c1ccccc1)c1ccc(OCCN(C)C)cc1)c1ccccc1 |  | inactive
O=C1NC(=O)C(=Cc2ccc(-c3ccc(F)cc3O)o2)S1 | -13.8 | 
Cc1nn(-c2ccccc2)c(C)c1/C=N/N1CCN(Cc2ccccc2)CC1 | -7.51 | 
CCCc1cc(C)[nH]c(=O)c1CNC(=O)c1cc(-c2ccc(N3CCN(C(C)C)CC3)nc2)cc2c1cnn2C(C)C | -18 | 
O=c1[nH]c(=S)[nH]c(-c2ccccc2)c1Cc1c(O)ccc2ccccc12 | 95.8 | 
Nc1nc(Cl)nc2c1ncn2[C@@H]1O[C@H](COP(=O)(O)OP(=O)(O)OP(=O)(O)O)[C@@H](O)[C@H]1O | 30.3 | 
N#C/C(=C\c1ccc(O)c(O)c1)C(=O)Nc1ccccc1 | -21.1 | 
COc1cc2nc(N3CCOCC3)nc(NC(C)C)c2cc1OC | -19.8 | 
COc1cc2c(NC3CCN(C)CC3)cc(N3CCCCN(C)CC3)cc2cc1OCCOCCN(C)C | -7.49 | 
O=c1c(O)c(-c2ccc(O)c(O)c2)oc2cc(O)cc(O)c12 |  | inactive
COc1ccc(C(=O)/C(Cc2cc(OC)c(OC)c(OC)c2)=C(\C(=O)O)c2ccc3c(c2)OCO3)cc1 | -17.5 | 
O=C1NC(=O)C(c2ccccc2[N+](=O)[O-])=C1Nc1ccc(O)c(Cl)c1 | -29.5 | 
CSc1ccc(C(=O)c2[nH]c(=O)[nH]c2C)cc1 | -13.4 | 
S=C(S)N1CCCC1 |  | 25.1 µM (active)
NCC(O)C1CCCCCCC1 (stereo not given) | -15.3 | 
CC(=O)c1ccc2c(c1)N(CCCN(C)C)c1ccccc1S2 | -29 | 
CCCCC#Cc1nc(NC)c2ncn([C@@H]3O[C@H](CO)[C@@H](O)[C@H]3O)c2n1 | -8.74 | 
NC[C@@H]1O[C@H](C23CC4CC(CC(C4)C2)C3)Cc2c1ccc(O)c2O | -13.5 | 
CC(C)=CCNc1ncnc2c1ncn2[C@@H]1O[C@H](CO)[C@@H](O)[C@H]1O | 130 | 
Cc1nnc(SCC2=C(C(=O)O)N3C(=O)[C@@H](NC(=O)Cn4cnnn4)[C@H]3SC2)s1 | -9.85 | 
